# High-throughput results: PubChem, several laboratories
# Platelet DG rel = platelet dense granule release activity; human platelet-rich plasma, SFLLRN dense granule ATP release, luminescence; inhibition, %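 (compounds screened at 7.5 µM in platelet-rich plasma)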; 300,000 compounds, 0.22% hits;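 active = mean replicate score, as percent of positive control, at or above 50; inconclusive = mean below 50 but at least one replicate at or above 50; inactive = mean and every replicate below 50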
# SKKanGAS inh = inhibitors of SKKanGAS S. pyogenes growth in kanamycin (SK-promoter or general growth effect). inhibition, % at 7.5 µM. BacTiter-Glo, 6 h. 300,000 compounds, 1.3% hits;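 active = mean replicate score, as percent of positive control median, at least 50; inconclusive = mean below 50 but one replicate at or above 50; inactive = mean and every replicate below 50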;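 also: strain carries kanamycin resistance gene driven by streptokinase promoter and grows in 40 µg/ml kanamycin; loss of luminescence reflects streptokinase promoter inhibition or plain growth inhibition; 0% = median of DMSO wells and 100% = positive control at its reference dose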
# Calb FLC = affects C. albicans growth with fluconazole; growth inhibition, % (test concentration not listed); C. albicans CaCi-2 (fluconazole-resistant clinical isolate) + fluconazole, Alamar Blue growth, 48 h; 300,000 compounds, 0.57% hits; AID 1979;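 active = growth inhibition above about 58% in most replicates, limit read from the data, passing the limit was not always enough; inconclusive = exactly half the replicates above a set limit; inactive = most replicates below a set limit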;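 also: all wells also contain fluconazole at 8 µg/ml as a sub-toxic cotreatment; 0% = median of DMSO wells and 100% = median of geldanamycin control wells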
# PolyA inhibitor = inhibitors of polyadenylation in S. cerevisiae. S. cerevisiae SKY197-pL101 polyadenylation reporter, beta-gal luminescence; efflux-impaired pdr1/pdr3 knockout yeast; score 100 = 6 SD above DMSO. activity score, % at 12 µM. 300,000 compounds, 0.02% hits. AID 1875;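 active = lowest replicate activity score at least 50, where 100 means six control SD above control mean; inconclusive = lowest score under 50 but half or more replicates reach 50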;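 also: yeast exposed to compound for 9 h at 30 °C; higher score means more reporter readthrough which indicates perturbed polyadenylation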
# Yeast superoxide = lowers age-related superoxide in aged yeast cells. S. cerevisiae aged cells, superoxide DHE fluorescence; active compounds read low. superoxide response (% of plate mean), % at 10 µM. 330,000 compounds, 0.18% hits. AID 2690;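 active = superoxide response under a set limit, about three screen SD below normal, cut at about 65% in these data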;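 also: yeast aged for seven days with compound at 30 °C before DHE staining; 100% = average MFI of all compound-treated wells on the plate with controls excluded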
# * marks the source's active call; other numbers are inactive results; ? = inconclusive; . = not tested or not shown. The list is not random: actives were taken first. Their share in the collection is about 2%.
SMILES,Platelet DG rel,SKKanGAS inh,Calb FLC,PolyA inhibitor,Yeast superoxide
N=C1S/C(=C\c2cccc3ccccc23)C(=O)N1c1ccc(F)cc1,14.4,55.9*,28.5,-20.0,112.2
O=C(NCCCN1CCOCC1)c1ccc(Sc2cccc(Cl)c2)c([N+](=O)[O-])c1,14.0,-3.0,-27.3,3.1,101.7
C=CCN(Cc1ccc(Cl)s1)C(=O)c1ccc(F)c(S(=O)(=O)N2CCOCC2)c1,.,.,.,.,87.3
CC(C)NC(=O)COC(=O)c1cccc(NS(=O)(=O)/C=C/c2ccccc2)c1,3.4,-1.0,102.8*,4.1,93.4
N#C/C(=C(/O)COC(=O)c1ccc(C#N)cc1)c1nc2ccccc2s1,-0.1,25.8,15.9,10.7,112.5
O=C(Nc1nc(-c2ccccc2)cs1)C1CCCO1 (stereo unspecified),7.9,-8.4,4.1,-9.7,95.5
Cc1cc(-c2ccccc2C(=O)NC2CCCCC2)on1,-4.5,-8.6,0.3,6.6,82.3
COc1ccc(S(=O)(=O)NC(CC(C)C)C(=O)NC(C)c2cccs2)cc1 (stereo unspecified),.,.,.,.,135.3
O=C(COc1ccc(Cl)cc1Cl)NC(=S)Nc1ccccc1C(=O)O,0.1,14.8,-1.3,-3.2,122.6
COc1ccc(/C=C2\Sc3ccc(C(=O)N4CCN(Cc5ccccc5)CC4)cc3N(C)C2=O)cc1OC,2.2,70.9*,-7.3,-12.7,103.0
Brc1ccc(-c2ccc(/C=N/Nc3nncc(-c4ccccc4)n3)o2)cc1,-8.9,5.5,45.4,-4.3,106.4
CC1(C)CC(=O)C2=C(C1)OC1=C(C(=O)CC(C)(C)C1)C2c1cc([N+](=O)[O-])cc([N+](=O)[O-])c1O,-2.2,18.4,91.2*,3.8,103.5
Cn1c(COc2ccccc2)nnc1SCC(=O)NC1CCCC1,-0.1,-3.4,-7.2,11.6,93.9
S=c1cnc2ccccc2[nH]1,-0.8,-2.6,-15.0,4.9,105.4
COc1cccc(Nc2c3c(nc4c(-c5ccccc5)c(C)nn24)CCC3)c1,-7.1,77.8*,50.3,2.2,115.6
COc1ccccc1NC(=O)NNC(=O)c1cc2ccccc2cc1O,-14.1,-4.5,85.9*,-3.0,103.4
Cc1cc(C)cc(CC(Cc2nc3ccccc3[nH]2)c2nc3ccccc3[nH]2)c1 (stereo unspecified),0.2,56.6*,2.7,-7.2,94.1
O=C(Nc1nnc(-c2cccs2)o1)c1ccc(S(=O)(=O)N2CCOCC2)cc1,-0.2,6.6,8.0,-4.0,86.2
COc1ccc(Nc2nc(N)nc(CN3CCN(c4ccc(F)cc4)CC3)n2)cc1,-2.2,42.6,19.8,-1.9,93.1
O=[N+]([O-])c1ccc(O)c(/C=N/NC2=NS(=O)(=O)c3ccccc32)c1,6.2,59.2*,-13.0,-10.4,103.9
Cc1ccc(C2C3CSCC=C3C(C#N)=C(N)C2(C#N)C#N)cc1 (stereo unspecified),3.2,2.7,89.8*,-44.9,103.5
CCCCCCCCCCCCOC(=O)C[N+](C)(C)C,-5.7,113.1*,-5.0,11.1,99.2
S=c1nc[nH]c2c1cnn2Cc1ccccc1,-12.2,11.7,93.9*,-8.3,105.5
COc1ccc(C2c3ccc4ccccc4c3Oc3ncn(CCN4CCOCC4)c(=N)c32)cc1 (stereo unspecified),3.1,3.9,101.0*,11.0,77.7
Cc1ccc(C(=O)NC(=S)NNC(=O)c2ccccc2)cc1,4.2,76.6*,14.5,-27.0,171.1
SMILES,Platelet DG rel,SKKanGAS inh,Calb FLC,PolyA inhibitor,Yeast superoxide
COc1cc(C(=O)NC(=S)N(C)Cc2ccccc2)cc(OC)c1OC,8.8,3.7,-5.1,-1.2,103.3
CC(=O)c1cc(F)ccc1OCC(=O)Nc1ccc2c(c1)OCO2,.,.,.,.,97.1
C=CCn1c(SCC(=O)NC2CC2)nnc1-c1cccc(OC)c1,-0.3,-4.9,-3.8,4.7,96.1
O=C(Nc1nc(-c2ccccn2)cs1)C1CC1,3.6,50.6*,5.3,-1.5,97.0
COc1ccc(CC(=O)N[C@@H]2c3ccccc3CC[C@H]2OCc2ccccc2)cc1,.,.,.,.,90.9
COc1cc(OC)cc(C(=O)NNC(=O)c2cc3ccccc3cc2O)c1,10.4,10.7,80.9*,4.8,99.4
Cc1cc2[nH]c(=O)c(=O)[nH]c2cc1S(=O)(=O)N1CCN(c2ccccc2F)CC1,-5.8,-11.3,81.0*,12.1,102.5
COCCN(CCOC)S(=O)(=O)c1ccc(C(=O)Nc2nnc(C3CC3)o2)cc1,-7.4,-1.1,.,20.1,81.3
Cc1nc(N/N=C/c2ccccn2)sc1C,.,.,.,.,86.6
O=C(N/N=C(\c1ccccc1)c1cccnc1)c1cccc(F)c1,-5.2,95.4*,-4.7,-79.1,83.1
CC(C)N1C[C@@]23C=C[C@@H](O2)C(C(=O)OCc2ccccc2)[C@H]3C1=O (stereo partly specified),56.3*,-4.9,-5.5,0.7,71.3
O=C(Oc1c(CN2CCOCC2)cc(Cl)c2cccnc12)c1ccccc1Br,-0.6,26.0,86.7*,-2.7,99.5
Cc1ccc(C)c(NC(=O)c2cc[n+](C)cc2)c1,1.0,-4.6,4.7,-0.9,102.8
CN(CC(=O)Nc1ncn[nH]1)S(=O)(=O)c1ccc(Br)cc1,-11.8,-5.8,0.4,-8.0,99.3
CN(C)c1ccc(O)c2c1CC1CC3C(N(C)C)C(=O)C(C(N)=O)=C(O)[C@@]3(O)C(=O)C1=C2O (stereo partly specified),-2.2,109.6*,.,9.7,111.5
O=C(N/N=C\c1cc(Cl)ccc1O)c1ccc(S(=O)(=O)N2CCCCC2)cc1,7.9,120.6*,91.8*,-3.3,93.8
CCCc1sc(N/N=C/c2ccccn2)nc1-c1ccc(F)cc1,3.7,95.9*,17.9,-21.0,102.1
COc1cc2c(cc1OC)CN(C(=O)/C=C/c1ccc(F)cc1)CC2,1.2,-2.7,0.3,-4.8,100.5
CCc1cccc(NS(=O)(=O)c2ccc3c(c2)N(C)CCO3)c1,-11.6,-0.3,-3.5,5.5,96.1
Cc1cccc(NS(=O)(=O)c2ccc(C3CCCCC3)cc2)c1,0.1,108.5*,-0.7,-11.5,109.0
O=C(NCCSc1c[nH]c2ccccc12)c1ccco1,7.0,-1.2,3.0,-3.2,85.0
c1ccc(-c2ccc3c(c2)c2c4n3CCN=C4CCC2)cc1,6.2,-2.4,98.9*,-26.3,93.4
Cc1c(/C=N\NC(=O)C2COc3ccccc3O2)c2ccccc2n1C (stereo unspecified),-12.6,1.4,-5.6,-10.0,85.6
Cc1ccc(S(=O)(=O)CC(C)N2CCOCC2)c(S(=O)(=O)CC(C)N2CCOCC2)c1 (stereo unspecified),-0.5,-4.9,103.0*,7.6,74.4
O=C(N/N=C/c1ccccc1)c1ccc(NC(=O)c2ccc(F)cc2)cc1,21.4,-2.4,-8.8,-1.1,106.5
CC(C)(C)c1ccc(OCc2ccc(C(=O)N/N=C/c3ccc(O)c(O)c3)cc2)cc1,3.7,61.6*,63.1*,0.9,95.0
CS(=O)(=O)c1ccc(-c2nnc(NC(=O)c3cccc(N4C(=O)CCC4=O)c3)o2)cc1,.,1.6,-0.5,11.2,93.7
NC(=O)COC(=O)c1cccc(NS(=O)(=O)/C=C/c2ccccc2)c1,-24.1,-16.4,1.6,10.7,97.0
